In PubChem BioAssay (Tox21):
Records with an inconclusive call do not appear. The source made the active and inactive calls. Unless noted, calls come from the whole dose curve; as a rule, active = well fitted curve in the direction sought with a large enough effect in the repeat runs; inconclusive = weak or mixed curves; inactive = no such curve, though single readings can be large; an effect the other way counts as inactive or inconclusive.

Assays:
[1] = qHTS assay for small molecule agonists of the p53 signaling pathway - cell viability (AID 651633; calls by dose curve; note: nearly all actives have a fitted effect of over 30% in size; note: potency is the fitted concentration of half-maximal effect)
Outline: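 p53RE-bla cells, seeded at 4,000 per well and rested 5 h at 37 C/5% CO2, received compounds in DMSO for 16 h at 37 C. CellTiter-Glo was then added, and luminescence was read after 30 min at room temperature to gauge cytotoxicity.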

[2] = qHTS assay for small molecules that induce genotoxicity in human embryonic kidney cells expressing luciferase-tagged ATAD5 - cell viability (AID 651634; calls by dose curve; note: nearly all actives have a fitted effect of over 25% in size)
Outline: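 Cells (HEK293T, luciferase-tagged ATAD5) are seeded at 2,000 per well, dosed with compound or DMSO vehicle, and incubated 15.5 hr at 37C and 5% CO2. CellTiter-Fluor is added for 30 min before fluorescence is measured.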

[3] = qHTS assay for small molecule disruptors of the mitochondrial membrane potential - cell viability (AID 720634; calls by dose curve; note: nearly all actives have a fitted effect of over 20% in size; note: potency is the fitted concentration of half-maximal effect)
Outline: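 Cytotoxicity was measured by ATP quantitation in HepG2 wells that had first been treated with compound for 1 hr and stained with m-MPI dye; CellTiter-Glo incubation was 30 min at room temperature.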

[4] = qHTS assay for small molecule disruptors of the mitochondrial membrane potential (AID 720635); note: potency is the fitted concentration of half-maximal effect
Outline: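 HepG2 cells (2,000/well) attached overnight at 37C, then took compound for 1 hr at 37C, 5% CO2. Mito-MPS dye was added for 30 min; fluorescence was read at 490/535 nm (monomers) and 540/590 nm (aggregates).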

[5] = qHTS assay to test for compound auto fluorescence at 535 nm (green) in HepG2 cells (AID 720675)
[6] = qHTS assay to test for compound auto fluorescence at 460 nm (blue) in HEK293 cells (AID 720678)
Outline: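 Blue read-out at excitation 405 nm and emission 460 nm follows overnight compound exposure of HEK293 cells at 37C in 5% CO2. Activity is given as auto fluorescence equivalency to triamterene.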

[7] = qHTS assay to test for compound auto fluorescence at 590 nm (red) in HEK293 cells (AID 720679)
Outline: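 Red channel, Ex/Em 540/590nm; signal expressed as equivalency to Rose Bengal sodium. HEK293, 2,000 cells/well, 10% dialyzed FBS; 23 nL compound pinned after 4-5 hr attachment; overnight 37C/5% CO2 before reading.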

[8] = qHTS assay for small molecules that induce genotoxicity in human embryonic kidney cells expressing luciferase-tagged ATAD5 (AID 651632); note: nearly all actives have a fitted effect of over 15% in size
Outline: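 Cells were seeded at 2,000 per well, dosed with compound, and incubated 16 hr at 37C in 5% CO2. Luciferase activity was then quantified after a 30 min room-temperature incubation with Amplite.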

[9] = qHTS assay to test for compound auto fluorescence at 590 nm (red) in HepG2 cells (AID 720674)
Outline: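 Compound auto-fluorescence is scored relative to Rose Bengal sodium, measured at 540/590 nm in live HepG2 cultures after 1 hr compound contact (37 C, 5% CO2).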

Measured: Potency

O=C(N[C@@H]1N=C(c2ccccc2F)c2cccc3c2N(CC3)C1=O)c1cc2ccccc2[nH]1
inactive: [1] | [2] | [3] | [5] | [6] | [7]
active: [4] 8.41 µM

COC(=O)C(C)N(C(=O)c1ccco1)c1c(C)cccc1C (stereo not drawn)
inactive: [8] | [3] | [4] | [9] | [5] | [6] | [7]

NC1CCC(CC2CCC(N)CC2)CC1 (stereo not drawn)
inactive: [8] | [3] | [4] | [9] | [5] | [6] | [7]

Fc1ccc(C(OCCN2CCN(CCCc3ccccc3)CC2)c2ccc(F)cc2)cc1
inactive: [8] | [3] | [9] | [5] | [6] | [7]

CC(=O)[O-].CC(=O)[O-].CC(=O)[O-].[Cr+3]
inactive: [2] | [9] | [5] | [6] | [7]

C#CCC1=C(C)C(OC(=O)C2C(C=C(C)C)C2(C)C)CC1=O (stereo not drawn)
active: [4] 60.7 µM
inactive: [8] | [9] | [5] | [6] | [7]

Oc1ccc2[nH]cc(CCCCN3CC=C(c4ccccc4)CC3)c2c1
inactive: [1] | [2] | [3] | [9] | [5] | [6] | [7]

O.O.O.O=C([O-])[C@H]([O-])[C@@H]([O-])C(=O)[O-].O=C([O-])[C@H]([O-])[C@@H]([O-])C(=O)[O-].[K+].[K+].[Sb+3].[Sb+3]
inactive: [2] | [3] | [9] | [5] | [6] | [7]

COC(=O)/C=C(\C)OP(=O)(OC)OC
inactive: [8] | [5] | [6] | [7]

CSSC
inactive: [1] | [9] | [5] | [6] | [7]

CC(=O)[O-].CC(=O)[O-].O.O.O.[Pb+2]
inactive: [1] | [9] | [5] | [6] | [7]

N#Cc1sc2c(=O)c3ccccc3c(=O)c=2sc1C#N
active: [3] 24.3 µM | [4] 24.3 µM
inactive: [9] | [5] | [6] | [7]

O=[N+]([O-])C(Br)Br
inactive: [8] | [9] | [5] | [6] | [7]

[F][Sn]([c]1ccccc1)([c]1ccccc1)[c]1ccccc1
active: [1] 3.06 µM | [3] 19.3 µM | [4] 0.273 µM
inactive: [9] | [5] | [6] | [7]

CC(=O)O.CC(=O)O.CC(=O)O.CC(=O)O.CC(=O)O.CC(=O)O.CC(=O)O.O.O.[Cr].[Cr].[Cr]
inactive: [1] | [9] | [5] | [6] | [7]
